The nature of assay [1]: NCI Yeast Anticancer Drug Screen. Data for the rad50 strain (AID 155).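 Note: 0% = growth of vehicle-only cultures of the same strain.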 To be noted: S. cerevisiae rad50 strain growth inhibition; at 50.0 µM; stronger effect = higher value. A digest of the protocol:
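Compounds were tested on a yeast strain with an engineered DNA damage repair alteration; the reported value is growth inhibition normalised to vehicle treatment.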

Assay [2] can be described thus: NCI Yeast Anticancer Drug Screen. Data for the mec2-1 strain (AID 157). To be noted: S. cerevisiae mec2-1 strain, at 50.0 µM, stronger effect = higher value. The method, boiled down:
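mec2-1 yeast strain, carrying an alteration in DNA damage repair or cell cycle control, was exposed to compounds; growth inhibition was measured relative to vehicle-treated controls.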

Assay [3] is described as follows: NCI Yeast Anticancer Drug Screen. Data for the sgs1 mgt1 strain (AID 161).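 Note: 0% = growth of cultures given vehicle only.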 To be noted: S. cerevisiae sgs1 mgt1 strain, at 50.0 µM, stronger effect = higher value. The method, boiled down:
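This yeast growth screen uses a strain with defined DNA-repair lesions; compound-treated growth is compared with vehicle-treated growth.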

The nature of assay [4]: NCI Yeast Anticancer Drug Screen. Data for the cln2 rad14 strain (AID 165).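 Note: 0% = growth equal to vehicle treated cultures.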 To be noted: S. cerevisiae cln2 rad14 strain, at 50.0 µM, stronger effect = higher value. The method, boiled down: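 Yeast carrying cln2 and rad14 alterations (cell cycle control and DNA damage repair) were exposed to compounds. Growth inhibition was measured against vehicle-treated controls.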
A short description of assay [5]: NCI Yeast Anticancer Drug Screen. Data for the bub3 strain (AID 167). To be noted: S. cerevisiae bub3 mutant strain, at 50.0 µM, stronger effect = higher value. The method, boiled down: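 Growth of a checkpoint-deficient yeast mutant is measured after compound exposure. Values represent inhibition relative to vehicle.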
Assay [6] is described as follows: NCI Yeast Anticancer Drug Screen. Data for the mlh1 rad18 strain (AID 175). To be noted: S. cerevisiae mlh1 rad18 strain growth inhibition; at 50.0 µM; stronger effect = higher value. A digest of the protocol: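 Growth inhibition of the yeast strain was measured after compound exposure and expressed relative to vehicle-treated controls. The strain carries defined defects in DNA damage repair.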

The results in this text go back to PubChem BioAssay (NCI).

About 79,000 compounds went through this panel and 15% of them were active in at least one assay; those are over-represented in the sample as a whole. Unmarked numbers belong to inactive results. Active and inactive are the calls of the source. Cut-off read from the data, not from the text of the source: active = growth inhibition above about 70%; inactive = the rest.

In the case of `CSC1=NC=C(C#N)C2=NC(c3ccc(Cl)cc3)NN12` (centres undefined), the growth inhibition in assay [1] was 1.95%; in assay [2] it was 2%; in assay [3] it was 17.2%; in assay [4], 16.3%; in assay [5] it was 15.8%; in assay [6], 14.7%.
For the molecule `CC(C(=O)c1ccccc1)N(C)c1ccccc1` (centres undefined), the growth inhibition was 12.7% in assay [1]; -5.35% in assay [2]; -3.1% in assay [3]; -36.8% in assay [4]; -26% in assay [5]; -1.65% in assay [6].
For `O=S(=O)(/C=C/S(=O)(=O)c1ccccc1)c1ccccc1`, the growth inhibition in assay [1] is 98.4% (active); in assay [2], 98.8% (active); in assay [3], 98.8% (active); in assay [4], 97.9% (active); in assay [5] it was 98.5% (active); in assay [6] it was 98.2% (active).
On to `CC(C)CCCC(C)C1CCC2C3CC=C4CCCCC4(C)C3CCC12C` (centres undefined), for which the growth inhibition is -22.4% in assay [1]; -4.25% in assay [2]; -3.85% in assay [3]; -5.45% in assay [4]; -5.05% in assay [5]; -23.6% in assay [6].
With `Brc1cccc2ccc3ccccc3c12`, the growth inhibition in assay [1] was 23.2%; in assay [2], 19%; in assay [3], 29.1%; in assay [4], 8.25%; in assay [5], 32%; in assay [6] it was 75.7% (active).
For the molecule `Oc1ccccc1/C=N\c1nccs1`, the growth inhibition in assay [1] is 10.7%; in assay [2] it was 19.2%; in assay [3], 18.6%; in assay [4], 12.4%; in assay [5] it was 23.8%; in assay [6], 13.2%.
On to `CC(=O)NC(C(=O)O)C(C)(C)S` (centres undefined), for which the growth inhibition was -1.85% in assay [1]; -48.9% in assay [2]; -4.7% in assay [3]; 26.8% in assay [4]; -33.2% in assay [5]; 8.95% in assay [6].
For the molecule `CC(=O)NNC(=S)N/C=C(/C(=O)c1ccccc1)c1ccccc1`, the growth inhibition was -22.7% in assay [1]; -9.45% in assay [2]; -16.7% in assay [3]; 3.75% in assay [4]; -16.4% in assay [5]; -6.9% in assay [6].
Regarding `Cc1cccc(C)c1NC(=S)N1CCC(CCCC2CCN(C(=S)Nc3c(C)cccc3C)CC2)CC1`, the growth inhibition was -12.8% in assay [1]; -18.6% in assay [2]; -1.65% in assay [3]; 15.7% in assay [4]; 4.8% in assay [5]; 12.2% in assay [6].
On to `Cc1cccc(C)[n+]1[O-]`, for which the growth inhibition was 1.6% in assay [1]; 5.25% in assay [2]; -6.9% in assay [3]; -38.8% in assay [4]; 16.5% in assay [5]; 0.65% in assay [6].
On to `COc1ccc(OCOCOc2ccc(OC)cc2)cc1`, for which the growth inhibition is -8.05% in assay [1]; 9.5% in assay [2]; 12.2% in assay [3]; -285% in assay [4]; 42.9% in assay [5]; -27.8% in assay [6].
On to `COC(=N)c1nnn(-c2ccccc2)n1`, for which the growth inhibition in assay [1] is -8.6%; in assay [2], -8%; in assay [3], -5.05%; in assay [4], -16.1%; in assay [5] it was 2.05%; in assay [6] it was -17.9%.
Turning to `Cc1nc(CC#N)n[nH]1`, the growth inhibition in assay [1] is 24.5%; in assay [2] it was 18%; in assay [3], 17.1%; in assay [4], 11.3%; in assay [5] it was 24.8%; in assay [6] it was 19.7%.
On to `CC(CCOCC1CO1)OCC1CO1` (centres undefined), for which the growth inhibition was 13.8% in assay [1]; -17.4% in assay [2]; 3.85% in assay [3]; 14.8% in assay [4]; -17.5% in assay [5]; 22.6% in assay [6].
As to `Cn1nnc(/C(N)=N/N=C/c2ccccc2)n1`, the growth inhibition is 1.95% in assay [1]; -10.8% in assay [2]; -1.55% in assay [3]; -22.2% in assay [4]; -12.6% in assay [5]; -15.4% in assay [6].
As for `CCN(CC)CCCC(C)NCCCN` (centres undefined), the growth inhibition is -7.15% in assay [1]; -9.05% in assay [2]; -5.4% in assay [3]; -5.4% in assay [4]; -23.3% in assay [5]; -10% in assay [6].
As for `COC(=O)CCBr`, the growth inhibition was -19.8% in assay [1]; 8.15% in assay [2]; 28.8% in assay [3]; -18.2% in assay [4]; -1.9% in assay [5]; 3.5% in assay [6].
Turning to `COc1cc(/C=C/Cc2cc3c(cc2O)OCO3)cc(OC)c1OC`, the growth inhibition in assay [1] is 0.7%; in assay [2], -15.6%; in assay [3] it was 0.55%; in assay [4], -21.6%; in assay [5] it was -1.9%; in assay [6], 0.75%.
`O=Cc1ccccc1COC(=O)c1cc(C(=O)OCc2ccccc2C=O)c(C(=O)OCc2ccccc2C=O)cc1C(=O)OCc1ccccc1C=O`: the growth inhibition was 13.9% in assay [1]; 7.15% in assay [2]; -14.2% in assay [3]; -2.8% in assay [4]; -4.9% in assay [5]; 5.25% in assay [6].
